For 16 compounds, composite z-score and z-score results are on record in PubChem BioAssay.

Active and inactive are the calls of the source.

The nature of assay [1]: binders of probe aFSTL3 on microarray, primary screen, stem cell growth factor project, biochemical, small-molecule microarray, fluorescence 635/667 (AID 1064).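 Also: measures binding of the biotinylated anti-FSTL3 antibody to printed compounds.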 Conditions: higher = more signal.
Assay [2] in a line: binders from COS7 lysate, DM2A8 probe, primary screen, torsin A project, cell lysate, small-molecule microarray, fluorescence 635/667 (AID 1065). As to conditions: higher = more signal, COS7 lysate expressing mutant human TOR1A.
The nature of assay [3]: binders of probe aFGF2 on microarray, primary screen, stem cell growth factor project, biochemical, small-molecule microarray, fluorescence 635/667 (AID 1067).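 Also: measures binding of biotinylated aFGF2 protein to printed compounds on slides; z-score merges feature fluorescence and signal-to-noise across triplicate slides.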 As to conditions: higher = more signal.
A short description of assay [4]: binders of probe aFGF10 on microarray, primary screen, stem cell growth factor project, biochemical, small-molecule microarray, fluorescence 635/667 (AID 1071).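 Also: score merges 667 nm spot intensity and signal to noise from triplicate slides.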 As to conditions: higher = more signal.
Assay [5] concerns the target Neurogenic locus notch homolog protein 2 (Homo sapiens) (UniProt Q04721). Kind of assay: Notch2 binders on small-molecule microarrays, primary screen, biochemical, small-molecule microarray, 635 nm fluorescence, stem cell growth factors (AID 1073). Conditions: Notch2 binding, higher = more signal.
For assay [6], the target named is Pro-neuregulin-1, membrane-bound isoform (Homo sapiens) (UniProt Q02297). Kind of assay: NRG1 binders on small-molecule microarrays, primary screen, psychiatric disease protein project, biochemical, small-molecule microarray, fluorescence 635/667 (AID 1075).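 Also: score combines 667 nm spot fluorescence with signal to noise.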 As to conditions: NRG1 binding, 635 nm fluorescence, higher = more signal.
Assay [7] relates to Neuregulin-1 EGF-like domain. Kind of assay: binders of neuregulin-1 EGF-like domain, primary screen, biochemical, small-molecule microarray, 635 nm fluorescence (AID 1081).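 Also: binding of the protein to compounds printed on small-molecule microarray slides.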 As to conditions: small-molecule microarray binding, higher = more signal.
Assay [8] can be described thus: FRG1 promoter luciferase signal modulators, primary screen, FRG1 inhibition for FSHD, cell-based, C2C12 myotubes, firefly/Renilla luciferase, luminescence (AID 1084). Conditions: higher = more signal, called active from +8 up or from −8 down.
Assay [9] can be described thus: binders of probe aFST on microarray, primary screen, stem cell growth factor project, biochemical, small-molecule microarray, fluorescence 635/667 (AID 1086).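 Also: score merges 667 nm fluorescence with signal-to-noise of each printed compound spot.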 As to conditions: higher = more signal.
Assay [10] in a line: binders of probe aHhip on microarray, primary screen, stem cell growth factor project, biochemical, small-molecule microarray, fluorescence 635/667 (AID 1087).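 Also: score merges spot fluorescence at 667nm with spot signal to noise ratio.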 As to conditions: higher = more signal.

Chain of Pro-neuregulin-1, membrane-bound isoform (Homo sapiens) (Q02297 whole entry, looked up, the tested form may be a part, canonical isoform): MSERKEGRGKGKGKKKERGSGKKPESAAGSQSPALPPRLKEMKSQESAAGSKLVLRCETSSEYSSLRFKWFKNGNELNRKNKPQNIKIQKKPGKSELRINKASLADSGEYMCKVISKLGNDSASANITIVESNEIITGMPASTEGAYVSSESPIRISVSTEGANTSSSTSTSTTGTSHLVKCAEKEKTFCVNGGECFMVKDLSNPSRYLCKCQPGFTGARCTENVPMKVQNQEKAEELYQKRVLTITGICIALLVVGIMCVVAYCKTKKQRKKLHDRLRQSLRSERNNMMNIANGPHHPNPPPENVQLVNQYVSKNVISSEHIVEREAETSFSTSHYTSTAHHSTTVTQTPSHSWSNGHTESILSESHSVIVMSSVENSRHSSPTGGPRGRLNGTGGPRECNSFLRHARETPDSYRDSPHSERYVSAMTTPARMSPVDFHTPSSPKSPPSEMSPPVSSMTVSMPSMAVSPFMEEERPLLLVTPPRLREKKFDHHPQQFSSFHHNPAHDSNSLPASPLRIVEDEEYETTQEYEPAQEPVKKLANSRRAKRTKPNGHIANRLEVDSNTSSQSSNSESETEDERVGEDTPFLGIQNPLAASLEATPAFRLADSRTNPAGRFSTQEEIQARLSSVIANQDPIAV
Chain of Neurogenic locus notch homolog protein 2 (Homo sapiens) (Q04721 whole entry, looked up, canonical isoform): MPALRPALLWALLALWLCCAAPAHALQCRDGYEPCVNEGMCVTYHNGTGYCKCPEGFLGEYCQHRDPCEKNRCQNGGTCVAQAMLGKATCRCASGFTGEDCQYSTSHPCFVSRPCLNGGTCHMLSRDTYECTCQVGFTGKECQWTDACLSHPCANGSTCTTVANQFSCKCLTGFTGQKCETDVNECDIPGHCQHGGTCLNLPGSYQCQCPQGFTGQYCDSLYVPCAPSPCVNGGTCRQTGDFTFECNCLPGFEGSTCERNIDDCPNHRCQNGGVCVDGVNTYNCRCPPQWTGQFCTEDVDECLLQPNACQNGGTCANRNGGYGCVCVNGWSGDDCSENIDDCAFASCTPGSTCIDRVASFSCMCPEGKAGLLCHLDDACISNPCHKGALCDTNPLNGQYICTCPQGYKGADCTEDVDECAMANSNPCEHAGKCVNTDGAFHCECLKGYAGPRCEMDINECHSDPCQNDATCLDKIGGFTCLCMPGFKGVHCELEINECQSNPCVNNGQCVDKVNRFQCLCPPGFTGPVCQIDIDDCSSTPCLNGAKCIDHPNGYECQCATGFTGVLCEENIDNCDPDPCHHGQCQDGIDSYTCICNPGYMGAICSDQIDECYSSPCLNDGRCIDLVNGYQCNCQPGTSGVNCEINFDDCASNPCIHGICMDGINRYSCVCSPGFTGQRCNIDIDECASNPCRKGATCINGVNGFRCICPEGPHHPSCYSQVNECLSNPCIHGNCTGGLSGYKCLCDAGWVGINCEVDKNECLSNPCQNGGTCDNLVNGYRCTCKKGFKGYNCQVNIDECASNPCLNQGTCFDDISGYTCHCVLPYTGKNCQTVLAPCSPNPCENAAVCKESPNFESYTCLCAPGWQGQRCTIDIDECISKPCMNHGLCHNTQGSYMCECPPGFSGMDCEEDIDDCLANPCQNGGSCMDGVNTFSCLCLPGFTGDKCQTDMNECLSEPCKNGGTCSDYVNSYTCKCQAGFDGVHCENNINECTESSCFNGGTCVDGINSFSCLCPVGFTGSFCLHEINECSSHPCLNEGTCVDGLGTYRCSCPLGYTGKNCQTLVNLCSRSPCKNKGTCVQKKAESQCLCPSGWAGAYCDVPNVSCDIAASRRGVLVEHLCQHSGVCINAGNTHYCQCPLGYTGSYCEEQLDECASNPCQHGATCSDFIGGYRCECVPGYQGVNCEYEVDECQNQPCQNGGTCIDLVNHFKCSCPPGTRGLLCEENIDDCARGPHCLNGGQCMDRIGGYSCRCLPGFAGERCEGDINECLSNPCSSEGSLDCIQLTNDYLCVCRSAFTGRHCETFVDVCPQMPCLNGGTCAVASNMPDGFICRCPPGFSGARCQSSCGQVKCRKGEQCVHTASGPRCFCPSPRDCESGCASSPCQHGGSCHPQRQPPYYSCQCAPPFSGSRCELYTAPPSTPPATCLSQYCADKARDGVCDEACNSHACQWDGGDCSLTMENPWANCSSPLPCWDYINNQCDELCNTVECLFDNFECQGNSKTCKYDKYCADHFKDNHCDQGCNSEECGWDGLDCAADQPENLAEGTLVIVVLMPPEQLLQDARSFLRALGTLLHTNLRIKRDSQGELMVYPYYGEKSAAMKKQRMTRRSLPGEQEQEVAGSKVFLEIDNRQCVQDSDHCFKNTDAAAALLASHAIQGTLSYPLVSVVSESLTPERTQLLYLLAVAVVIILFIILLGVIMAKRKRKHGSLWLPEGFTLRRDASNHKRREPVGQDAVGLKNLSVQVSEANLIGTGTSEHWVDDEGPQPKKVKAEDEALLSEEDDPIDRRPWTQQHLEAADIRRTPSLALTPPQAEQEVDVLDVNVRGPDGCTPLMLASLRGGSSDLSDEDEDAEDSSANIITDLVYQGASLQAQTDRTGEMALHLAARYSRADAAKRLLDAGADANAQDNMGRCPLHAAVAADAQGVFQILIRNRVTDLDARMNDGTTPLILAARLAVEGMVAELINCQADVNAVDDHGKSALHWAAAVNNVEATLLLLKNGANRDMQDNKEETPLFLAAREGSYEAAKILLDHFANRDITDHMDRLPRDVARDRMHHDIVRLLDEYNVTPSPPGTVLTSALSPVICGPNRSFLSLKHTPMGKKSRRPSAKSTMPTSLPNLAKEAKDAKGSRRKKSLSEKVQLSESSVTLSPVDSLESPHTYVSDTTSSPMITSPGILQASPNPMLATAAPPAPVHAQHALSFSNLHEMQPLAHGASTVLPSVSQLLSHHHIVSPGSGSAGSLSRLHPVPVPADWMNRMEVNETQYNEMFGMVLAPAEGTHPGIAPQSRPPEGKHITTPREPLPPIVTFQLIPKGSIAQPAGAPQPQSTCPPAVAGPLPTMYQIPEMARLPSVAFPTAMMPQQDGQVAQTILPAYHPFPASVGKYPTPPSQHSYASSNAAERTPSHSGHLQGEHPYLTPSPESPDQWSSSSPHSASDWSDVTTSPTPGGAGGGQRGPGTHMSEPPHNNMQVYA

As for `[N-]=[N+]=Nc1ccccc1C[C@]1(C(=O)NCC(O)CO)N=C(c2ccc(OCCCO)cc2)O[C@H]1c1ccccc1` (stereo not given in full), the composite z-score is 0.451 in assay [1]; 0.533 in assay [2]; -0.0328 in [3]; 0.0717 in assay [4]; 0.641 in [5]; 1.93 in assay [6]. In addition, the composite z-score in [7] was 0.867; in assay [9], 1.56; in [10], -0.0391. Besides, the z-score in assay [8] is -0.666 (inactive).
Take `CCCC[C@H]1C[C@@H]1[C@@H]1N(P(=O)(c2ccccc2)c2ccccc2)C[C@@](O)(c2ccccc2)CC12CC2`: the composite z-score was 0.666 in assay [1]; -0.152 in assay [2]; 0.183 in assay [3]; -0.102 in assay [4]; 1.45 in assay [5]; 0.862 in assay [6]. Moreover, the values for the composite z-score in assay [7], in assay [9] and in assay [10] were 0.541, 1.39 and 0.893, respectively. The z-score in assay [8] is 1.11 (inactive).
On to `CCOc1cc(C(O)C2C=CC3C(=O)N(c4ccccc4)C(=O)C3N2Nc2ccc(C(C)C)cc2)ccc1O` (stereo not given), for which the composite z-score is 0.0696 in [1]; 0.201 in assay [2]; -0.0254 in assay [3]; 0.707 in [4]; 1.52 in assay [5]; 1.36 in [6]. Further, the composite z-score was 1.31 in [7], 1.17 in [9] and -0.0237 in [10]. Also, in assay [8], the z-score was 0.698 (inactive).
For the compound `COC(=O)[C@@]1(Cc2ccc(OC)cc2)[C@H]2c3cc(C(=O)N4CCCC4)n(Cc4nc5ccccc5[nH]4)c3C[C@H]2CN1C(=O)c1ccccc1`, the composite z-score is 1.13 in assay [1]; 0.572 in assay [2]; 0.417 in assay [3]; 1 in assay [4]; 1.82 in [5]; 2.11 in [6]. In addition, the composite z-score was 1.14 in [7], 1.65 in assay [9] and -0.229 in assay [10]. Also, the z-score in assay [8] is 4.38 (inactive).
On to `[N-]=[N+]=Nc1ccccc1[C@H]1OC(c2ccc(OCCCO)cc2)=N[C@@]1(Cc1ccccc1)C(=O)N1CCOCC1`, for which the composite z-score in assay [1] came to 0.875; in [2] it was 0.992; in assay [3], 0.184; in [4] it was 0.698; in assay [5], 1.57; in assay [6], 1.84. The composite z-score in assay [7] was 1.22; in [9], 1.52; in [10], 0.0873. Besides, in [8], the z-score is -1.6 (inactive).
`NCCCCCCNC(=O)[C@H]1C[C@H]2C(=O)N[C@@H](Cc3ccccc3)C(=O)N2[C@H]1c1cccc(OCCO)c1`: the composite z-score in [1] came out at 0.135; in assay [2], 0.537; in [3], 0.0227; in assay [4], 0.534; in assay [5] it was 0.427; in [6], 1.7. The composite z-score in [7] was 0.922; in assay [9], 0.482; in assay [10] it was -0.0346. For the same compound, in [8], the z-score is 1.7 (inactive).
With `[N-]=[N+]=Nc1ccccc1C[C@]1(C(=O)NCc2ccccc2)N=C(c2ccc(OCCCO)cc2)O[C@H]1c1ccccc1N=[N+]=[N-]`, the composite z-score is -0.0447 in assay [1]; 0.288 in [2]; 0.189 in [3]; 0.218 in [4]; 1.49 in assay [5]; 1.6 in assay [6]. Further, the values for the composite z-score in [7], in assay [9] and in assay [10] were 1.06, 0.726 and -0.0672, respectively. The z-score in assay [8] is -0.899 (inactive).
Turning to `C=CC[C@]1(C(N)=O)N=C(c2ccc(OCCCO)cc2)O[C@H]1c1ccccc1`, the composite z-score in assay [1] was 0.966; in [2], -0.148; in assay [3], -0.0286; in [4] it was -0.0773; in [5] it was 0.494; in assay [6], 1.92. For the same compound, the composite z-score in [7] is 1.29; in assay [9], -0.0521; in [10] it was -0.0296. Further, the z-score in assay [8] is -1.59 (inactive).
Take `C=CCC(OC(C)=O)[C@@H]1[C@@H](N(Cc2cc3ccccc3o2)C(=O)Cc2ccc(OC)cc2)c2cc(OCCCO)ccc2N1C(=O)c1ccc2ccccc2c1` (stereo not given in full): the composite z-score in [1] is 0.0894; in assay [2], 0.196; in assay [3], -0.062; in assay [4] it was 0.0575; in assay [5] it was -0.709; in [6] it was -0.336. The results for the composite z-score in [7], in assay [9] and in assay [10] were -0.0601, -0.005 and 0.0505, respectively. Moreover, the z-score in [8] is -0.194 (inactive).
With `O=C(CS)NCCCCCNC(=O)[C@@H]1C[C@@H]2C(=O)NCC(=O)N2[C@@H]1c1cccc(OCCO)c1`, the composite z-score in assay [1] is 0.312; in [2] it was 0.389; in assay [3], -0.12; in assay [4] it was -0.161; in [5] it was -0.067; in [6] it was -0.515. For the same compound, the composite z-score in [7] is 1.1; in assay [9], -0.188; in assay [10], -0.166. For the same compound, the z-score in [8] was -0.612 (inactive).
Turning to `C=CCC(OC(C)=O)[C@@H]1[C@@H](N(Cc2ccc(-c3ccccc3)cc2)C(=O)Cc2ccc(F)cc2)c2cc(OCCCO)ccc2N1C(=O)c1ccc2ccccc2c1` (stereo not given in full), the composite z-score is -0.313 in assay [1]; 0.273 in assay [2]; -0.0222 in assay [3]; -0.0326 in assay [4]; 0.166 in assay [5]; -0.158 in assay [6]. Besides, the composite z-score in [7] was -0.31; in assay [9], 0.0263; in assay [10], -0.226. Also, the z-score in [8] is 0.375 (inactive).
Take `COc1ccc(C(O)C2C=CC3C(=O)N(C)C(=O)C3N2N(c2ccccc2)c2ccccc2)c2ccccc12` (stereo not given): the composite z-score in assay [1] amounted to 0.249; in assay [2], 0.643; in assay [3], 0.0346; in [4] it was 0.412; in assay [5], 0.295; in assay [6] it was 0.85. The composite z-score was 0.894 in assay [7], 0.284 in assay [9] and 0.576 in [10]. Also, the z-score in [8] is -0.14 (inactive).
As for `CS(=O)(=O)CCOC(=O)C1=CC(CCCO)=CC(C2CC2)N(Cc2cc3c(cc2Br)OCO3)C=C1C(=O)OCCS(C)(=O)=O` (stereo not given), the composite z-score in assay [1] is -0.0672; in assay [2] it was 0.702; in assay [3], -0.0752; in assay [4] it was 0.142; in [5] it was 0.6; in [6], 1.88. Besides, the composite z-score in assay [7] is 1.2; in assay [9] it was 0.114; in assay [10], -0.0754. In assay [8], the z-score is -0.517 (inactive).
Turning to `COc1ccc([Si](C)(C)[C@@H]2[C@@H](CCn3cc(CCO)nn3)O[C@]3(C(=O)N(Cc4cccc(N5C(=O)c6cccc7cccc5c67)c4)c4ccccc43)[C@H]2C)cc1`, the composite z-score in assay [1] was -0.429; in assay [2], -0.179; in [3] it was -0.103; in assay [4], 0.359; in [5], 0.275; in assay [6] it was 0.98. Besides, the figures for the composite z-score in [7], in assay [9] and in assay [10] were 1.04, 0.525 and -0.189, respectively. Besides, the z-score in assay [8] was -1.56 (inactive).
With `CC(C)(C)OC(=O)CC[C@@]1(C(=O)N2CCCCC2)N=C(c2ccc(OCCCO)cc2)O[C@@H]1c1ccccc1`, the composite z-score in assay [1] is 0.249; in [2], 0.615; in [3], 0.171; in assay [4], 0.783; in assay [5], 1.68; in assay [6], 1.72. Further, the composite z-score was 1.23 in [7], 1.12 in [9] and -0.0618 in assay [10]. The z-score in assay [8] was -3.24 (inactive).
Take `NCCCCCNC(=O)[C@H]1C[C@H]2C(=O)N3CCC[C@H]3C(=O)N2[C@H]1c1ccc(O)cc1`: the composite z-score in assay [1] worked out at 1.39; in [2], 1.06; in [3], 0.197; in assay [4] it was 0.457; in [5], 0.698; in assay [6], 1.62. Also, the composite z-score turned out to be 1.23 in assay [7], 1.52 in assay [9] and 0.399 in assay [10]. In [8], the z-score is 0.0225 (inactive).
